Several values for one entry are separate records, joined by “and”; a condition that tells them apart may be missing. Identical values can stand only once. Records with an inconclusive call do not appear. Activity calls are given as the source filed them. Unless noted, calls follow the shape of the full dose curve.
Legend:
[1] = target: Glucocorticoid receptor (Homo sapiens) (UniProt P04150); experiment: qHTS assay for small molecule agonists of glucocorticoid receptor signaling (AID 588532; active = well fitted curve in the direction sought with a large enough effect in the signal ratio, with a control signal flat; the % refers to the signal ratio;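 also: 100% = dexamethasone at 0.1 µM and 0% = DMSO only wells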); settings: HeLa MMTV-bla, beta-lactamase ratio, agonist, 18 h; activation: stronger effect = higher value, percent of dexamethasone control, DMSO zero
Glucocorticoid receptor (Homo sapiens), sequence (P04150 whole entry, looked up): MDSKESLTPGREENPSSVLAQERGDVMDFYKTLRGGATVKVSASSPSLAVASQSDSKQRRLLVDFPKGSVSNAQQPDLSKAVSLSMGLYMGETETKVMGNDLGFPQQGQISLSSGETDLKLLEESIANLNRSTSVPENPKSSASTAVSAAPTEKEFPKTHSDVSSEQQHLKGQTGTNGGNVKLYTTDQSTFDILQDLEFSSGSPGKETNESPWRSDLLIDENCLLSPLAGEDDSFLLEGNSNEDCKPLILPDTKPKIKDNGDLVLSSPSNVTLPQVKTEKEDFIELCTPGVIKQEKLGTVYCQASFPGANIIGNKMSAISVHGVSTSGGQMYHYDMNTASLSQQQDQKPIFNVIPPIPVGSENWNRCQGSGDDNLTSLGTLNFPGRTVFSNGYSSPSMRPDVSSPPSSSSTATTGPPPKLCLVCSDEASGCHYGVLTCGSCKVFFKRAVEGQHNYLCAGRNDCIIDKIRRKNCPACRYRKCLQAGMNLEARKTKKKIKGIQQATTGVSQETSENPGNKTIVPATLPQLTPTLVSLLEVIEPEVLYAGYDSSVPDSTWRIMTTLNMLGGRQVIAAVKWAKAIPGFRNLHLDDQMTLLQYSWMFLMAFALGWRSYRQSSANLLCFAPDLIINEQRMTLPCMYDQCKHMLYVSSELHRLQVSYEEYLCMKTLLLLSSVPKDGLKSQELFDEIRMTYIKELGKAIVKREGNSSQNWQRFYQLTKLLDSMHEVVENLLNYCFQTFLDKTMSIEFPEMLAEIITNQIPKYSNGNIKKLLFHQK
Method in brief: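 Using MMTV-bla HeLa cells in medium with 1% stripped FBS and 25 mM HEPES, compounds were titrated and incubated overnight-length (18 h). Beta-lactamase cleavage of CCF4 was quantified by dual-emission fluorescence.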

[2] = target: Glucocorticoid receptor (Homo sapiens) (UniProt P04150); experiment: qHTS assay for small molecule antagonists of glucocorticoid receptor signaling (AID 588533; active = well fitted inhibition curve with a large enough effect in the signal ratio, with a control signal flat, not every such curve was filed as active; the % refers to the signal ratio;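 also: cells stimulated with 2 nM dexamethasone as agonist; % is scaled to controls: 0 for no effect and ±100 for the full control effect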)
Method in brief: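 Antagonist-mode qHTS: compound titrations added to GRE-bla HeLa cells, then dexamethasone 2 nM final; 18 h, 37 C. CCF4 FRET fluorescence normalized to dexamethasone and DMSO; IC50 from Hill fit.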

[3] = target: Peroxisome proliferator-activated receptor delta (Homo sapiens) (UniProt Q03181); experiment: qHTS assay for small molecule agonists of peroxisome proliferator-activated receptor delta signaling (AID 588534);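 also: 0% = DMSO basal wells and 100% = positive control agonist at 10 µM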
Peroxisome proliferator-activated receptor delta (Homo sapiens), sequence (Q03181 whole entry, looked up): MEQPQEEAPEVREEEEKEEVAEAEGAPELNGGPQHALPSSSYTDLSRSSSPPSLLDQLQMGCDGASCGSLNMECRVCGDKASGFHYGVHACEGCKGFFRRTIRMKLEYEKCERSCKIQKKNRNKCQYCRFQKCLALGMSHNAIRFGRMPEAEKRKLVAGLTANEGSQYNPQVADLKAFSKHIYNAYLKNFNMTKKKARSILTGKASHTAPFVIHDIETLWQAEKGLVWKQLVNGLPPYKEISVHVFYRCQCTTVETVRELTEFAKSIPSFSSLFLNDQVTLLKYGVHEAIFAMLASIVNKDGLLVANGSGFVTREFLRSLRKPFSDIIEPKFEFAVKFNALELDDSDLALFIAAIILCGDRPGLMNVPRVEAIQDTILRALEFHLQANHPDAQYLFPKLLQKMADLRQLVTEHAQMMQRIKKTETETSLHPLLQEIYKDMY
Method in brief: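 Agonist-mode qHTS; reporter cells, 5 hrs 37 C pre-incubation; compound titration, 18 hrs 37 C; CCF4 dye, 2 hrs RT; fluorescence read. EC50/efficacy via Hill fit.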

[4] = qHTS assay for small molecule antagonists of peroxisome proliferator-activated receptor delta signaling (AID 588535); settings: HEK293T PPARd-UAS-bla, beta-lactamase FRET ratio, 18 h; 460 nm channel;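 also: cells co-treated with a PPAR-delta agonist as stimulator during compound exposure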
Method in brief: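 Titrations were run on PPAR-delta-UAS-bla HEK293T cells in charcoal/dextran-stripped serum, incubated 18 h at 37 C. CCF4 fluorescence (460/530 nm) after 2 h RT; Hill equation yields IC50 and maximal response.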

[5] = target: Vitamin D3 receptor (Homo sapiens) (UniProt P11473); experiment: qHTS assay for small molecule antagonists of vitamin D receptor signaling (AID 588541);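 also: receptor activated by calcitriol during compound treatment; series mostly up to about 77 µM; % is scaled to controls: 0 for no effect and ±100 for the full control effect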
Vitamin D3 receptor (Homo sapiens), sequence (P11473 whole entry, looked up): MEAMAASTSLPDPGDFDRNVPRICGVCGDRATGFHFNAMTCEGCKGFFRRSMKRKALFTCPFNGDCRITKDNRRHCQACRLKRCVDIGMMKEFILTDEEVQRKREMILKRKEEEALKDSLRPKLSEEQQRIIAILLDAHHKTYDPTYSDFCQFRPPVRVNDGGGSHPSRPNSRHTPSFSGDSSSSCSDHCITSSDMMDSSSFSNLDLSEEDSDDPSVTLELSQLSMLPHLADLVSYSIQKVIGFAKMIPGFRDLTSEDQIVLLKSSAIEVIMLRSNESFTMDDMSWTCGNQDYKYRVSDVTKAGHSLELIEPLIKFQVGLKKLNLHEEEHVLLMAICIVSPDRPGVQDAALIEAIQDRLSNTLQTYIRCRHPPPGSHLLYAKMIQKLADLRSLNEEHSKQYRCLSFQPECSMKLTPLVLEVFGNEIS
Method in brief: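 Antagonist-mode beta-lactamase reporter assay: HEK293T VDR-UAS-bla cells were exposed to titrated compound alongside 1-alpha,25-dihydroxyvitamin D3 at 3 nM final for 16 h. Values were normalized to the 50 nM agonist control and DMSO basal, with IC50 and efficacy from Hill equation fits.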

[6] = target: Vitamin D3 receptor (Homo sapiens) (UniProt P11473); experiment: qHTS assay for small molecule agonists of vitamin D receptor signaling (AID 588543);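 also: 0% = DMSO basal and 100% = reference agonist control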
Method in brief: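 qHTS in agonist mode: compound titrations stimulate a VDR-driven β-lactamase reporter in HEK293T cells over 16 h at 37 °C. Response normalized to 50 nM 1α,25-dihydroxyvitamin D3 = 100%, DMSO = 0%; Hill fitting gives EC50 and maximal response.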

[7] = target: Thyroid hormone receptor beta (Homo sapiens) (UniProt P10828); experiment: qHTS assay for small molecule agonists of thyroid hormone receptor beta signaling (AID 588545);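 also: 0% = DMSO only and 100% = 10 nM T3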
Thyroid hormone receptor beta (Homo sapiens), sequence (P10828 whole entry, looked up): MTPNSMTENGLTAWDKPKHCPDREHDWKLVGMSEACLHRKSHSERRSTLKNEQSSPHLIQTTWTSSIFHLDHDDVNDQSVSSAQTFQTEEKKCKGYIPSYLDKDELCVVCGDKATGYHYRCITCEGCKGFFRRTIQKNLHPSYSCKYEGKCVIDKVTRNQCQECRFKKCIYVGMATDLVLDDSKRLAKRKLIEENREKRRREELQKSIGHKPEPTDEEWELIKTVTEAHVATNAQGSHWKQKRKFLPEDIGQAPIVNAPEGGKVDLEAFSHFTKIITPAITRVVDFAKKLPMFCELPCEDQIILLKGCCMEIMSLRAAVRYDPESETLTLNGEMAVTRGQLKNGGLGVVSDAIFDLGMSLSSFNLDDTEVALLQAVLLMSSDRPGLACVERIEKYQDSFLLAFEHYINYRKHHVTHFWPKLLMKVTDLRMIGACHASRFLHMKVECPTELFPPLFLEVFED
Method in brief: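 Efficacy and EC50 values derive from Hill fits of qHTS titration data, normalized to 10 nM T3 and DMSO-only wells. HEK 293 reporter cells were stimulated for 18 hrs at 37 C, with beta-lactamase activity measured by CCF4 fluorescence.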

[8] = target: Thyroid hormone receptor beta (Homo sapiens) (UniProt P10828); experiment: qHTS assay for small molecule antagonists of thyroid hormone receptor beta signaling (AID 588547; active = well fitted inhibition curve with a large enough effect in the signal ratio, with a control signal flat, not every such curve was filed as active; the % refers to the signal ratio;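 also: cells stimulated with 0.4 nM T3 agonist during compound exposure; series mostly up to about 77 µM; % is scaled to controls: 0 for no effect and ±100 for the full control effect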); settings: TR-UAS-bla HEK293, beta-lactamase ratio, antagonist mode, 18 h
Method in brief: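 Inhibition of T3-driven (0.4nM final) beta-lactamase reporter activity was measured over 0.59 nM to 92 uM compound after 18 h at 37 C. The cells were GripTite HEK293 TR-UAS-bla in charcoal/dextran-stripped serum, with CCF4 ratio read-out and IC50 from Hill fits.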

[9] = qHTS assay for small molecule activators of the p53 signaling pathway (AID 651743; active = well fitted activation curve with a large enough effect in the signal ratio, not every such curve was filed as active; the % refers to the signal ratio; also: series mostly up to about 92 µM; % of control where 0% means no effect); settings: HCT-116 p53RE-bla, beta-lactamase FRET ratio, 16 h; activation: stronger effect = higher value
Method in brief: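 After 16 hours compound treatment at 37 C, HCT-116 cells stably expressing p53RE-driven beta-lactamase were loaded with LiveBLAzer B/G FRET substrate for 2 hours at room temperature. Fluorescence intensity served as the p53 activation read-out.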

[10] = qHTS assay for small molecule activators of the nuclear factor-kappa B (NF-kB) signaling pathway (AID 651749; active = well fitted activation curve with a large enough effect in the signal ratio; the % refers to the signal ratio; also: series mostly up to about 77 µM; % of control where 0% means no effect); settings: NF-kB-bla ME-180 cells, beta-lactamase FRET ratio, 16 h; activation: stronger effect = higher value
Method in brief: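 Activation measured after 16 hr compound treatment at 37C, 5% CO2, of 2,000 ME-180 cells/well stably expressing an NF-kB response element–driven beta-lactamase reporter, via FRET-disruption fluorescence.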

[11] = qHTS assay for environmental chemicals that activate the Aryl hydrocarbon Receptor (AhR) signaling pathway (AID 651777; active = well fitted curve in the direction sought with a large enough effect; an effect the other way counts as inactive or inconclusive; also: % of control where 0% means no effect; nearly all actives have a fitted effect of over 15% in size); settings: 1A2-DRE human hepatoma cells, luciferase, 24 h; activation: stronger effect = higher value
Method in brief: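 Luminescence read-out: One-Glo added for 30 min at RT after 24 hr compound treatment (37 C, 5% CO2) of human hepatoma cells expressing a DRE/CYP1A2 promoter–luciferase reporter; increased signal indicates AhR activation.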

[12] = target: Peroxisome proliferator-activated receptor alpha (Homo sapiens) (UniProt Q07869); experiment: qHTS assay for small molecule agonists of the peroxisome proliferator-activated receptor alpha (PPARalpha) signaling pathway (AID 651778; active = well fitted curve in the direction sought with a large enough effect; an effect the other way counts as inactive or inconclusive; also: % of control where 0% means no effect); settings: PathHunter PPARalpha complementation, chemiluminescence, 6 h; max response: stronger effect = higher value
Peroxisome proliferator-activated receptor alpha (Homo sapiens), sequence (Q07869 whole entry, looked up): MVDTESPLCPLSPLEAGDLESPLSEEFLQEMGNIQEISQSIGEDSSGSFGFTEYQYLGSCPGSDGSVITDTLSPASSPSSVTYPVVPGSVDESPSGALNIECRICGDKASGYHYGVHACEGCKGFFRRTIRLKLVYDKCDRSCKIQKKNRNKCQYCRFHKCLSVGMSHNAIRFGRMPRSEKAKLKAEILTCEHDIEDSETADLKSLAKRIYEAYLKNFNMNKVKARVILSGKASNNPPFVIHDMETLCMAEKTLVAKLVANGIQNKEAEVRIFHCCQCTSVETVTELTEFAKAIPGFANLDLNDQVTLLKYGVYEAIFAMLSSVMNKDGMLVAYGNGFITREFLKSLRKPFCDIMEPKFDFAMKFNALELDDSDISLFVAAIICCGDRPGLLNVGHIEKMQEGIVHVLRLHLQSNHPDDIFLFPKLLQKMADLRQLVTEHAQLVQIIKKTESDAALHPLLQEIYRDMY
Method in brief: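 Chemiluminescence from complemented enzyme reported PPARalpha activation in cells after 6 hr of compound treatment at 37 C. The detection reagent was incubated for 60 min at room temperature, and compounds were scored as agonists.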

[13] = qHTS assay for small molecule agonists of the antioxidant response element (ARE) signaling pathway measured by Nrf2-dependant transcriptional activity (AID 720636; active = well fitted curve in the direction sought with a large enough effect in the repeat runs; an effect the other way counts as inactive or inconclusive;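 also: HepG2 cells with an ARE-driven luciferase reporter; % of control where 0% means no effect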)
Method in brief: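 HepG2 ARE-luc reporter line, 1% dialyzed FBS; 6 hr attachment at 37 C, compound pinned in, 16 hr at 37 C/5% CO2; ONE-Glo, 30 min RT, luminescence read.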

[14] = qHTS assay for small molecule agonists of the antioxidant response element (ARE) signaling pathway measured by Nrf2-dependant transcriptional activity - cell viability counter screen (AID 720653; active = well fitted curve in the direction sought with a large enough effect in the repeat runs; an effect the other way counts as inactive or inconclusive; also: % is scaled to controls: 0 for no effect and ±100 for the full control effect); settings: ARE-bla HepG2 viability, CellTiter-Glo ATP luminescence, 16 h; max response: stronger effect = lower value
Method in brief: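 Cytotoxicity counter screen: intracellular ATP quantified by CellTiter-Glo luminescence in the same ARE-bla HepG2 plates, after 16 h compound exposure and a 2 h beta-lactamase substrate step.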

[15] = qHTS assay for cell viability of the p53RE-bla HCT-116 cell line (AID 743292; active = well fitted curve in the direction sought with a large enough effect; an effect the other way counts as inactive or inconclusive; also: % is scaled to controls: 0 for no effect and ±100 for the full control effect; nearly all actives have a fitted effect of over 55% in size)
Method in brief: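 Luminescent ATP quantitation (CellTiter-Glo) served as the viability read-out; reagent was added after 16 h compound exposure at 37 C and read after 30 min at room temperature. Cells: p53RE-bla HCT-116, 4,000 per well.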

[16] = target: Retinoic acid receptor RXR-alpha (Homo sapiens) (UniProt P19793); experiment: qHTS assay for small molecule agonists of retinoid X receptor alpha signaling (AID 588544); also: potency is read from the fitted curve at half-maximal effect;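 as to activation: 0% = DMSO basal wells and 100% = reference agonist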
Retinoic acid receptor RXR-alpha (Homo sapiens), sequence (P19793 whole entry, looked up): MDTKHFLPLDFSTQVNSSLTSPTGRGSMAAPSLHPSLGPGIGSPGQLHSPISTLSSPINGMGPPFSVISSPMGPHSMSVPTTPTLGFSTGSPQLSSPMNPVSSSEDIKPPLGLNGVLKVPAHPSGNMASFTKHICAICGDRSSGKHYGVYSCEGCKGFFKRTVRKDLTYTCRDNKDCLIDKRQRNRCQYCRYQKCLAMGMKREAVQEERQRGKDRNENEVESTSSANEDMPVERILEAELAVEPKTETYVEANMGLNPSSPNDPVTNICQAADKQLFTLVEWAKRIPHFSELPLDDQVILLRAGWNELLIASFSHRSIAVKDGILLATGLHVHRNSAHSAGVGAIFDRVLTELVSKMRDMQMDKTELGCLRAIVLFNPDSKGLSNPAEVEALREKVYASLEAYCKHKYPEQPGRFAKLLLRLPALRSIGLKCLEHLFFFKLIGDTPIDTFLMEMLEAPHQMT

[17] = qHTS assay for small molecule antagonists of retinoid X receptor alpha signaling (AID 588546; active = well fitted inhibition curve with a large enough effect in the signal ratio, with a control signal flat, not every such curve was filed as active; the % refers to the signal ratio; also: potency is read from the fitted curve at half-maximal effect); settings: HEK293T RXRa-UAS-bla, beta-lactamase ratio, antagonist mode; measured here: W530 green channel, cytotoxicity proxy
Method in brief: (§1)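 Beta-lactamase reporter inhibition, read as CCF4 fluorescence ratio (ex 405, em 460/530 nm) after 2 h at RT. HEK293T UAS-bla cells, 2500/well, were stimulated with 9-cis-RA at 500 or 100 nM final alongside test compound for 18 h at 37 C.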

[18] = target: Retinoic acid receptor RXR-alpha (Homo sapiens) (UniProt P19793); experiment: as above; settings: HEK293T RXRa-UAS-bla, beta-lactamase ratio, antagonist mode
Method in brief: as §1

[19] = qHTS assay for cell viability of HEK293 cells (AID 743288; active = well fitted curve in the direction sought with a large enough effect; an effect the other way counts as inactive or inconclusive; also: nearly all actives have a fitted effect of over 50% in size; also: potency is read from the fitted curve at half-maximal effect); settings: ATP luminescence (CellTiter-Glo), 18 h; max response: stronger effect = lower value
Method in brief: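 Quantitative high-throughput screen: compounds were pinned onto parental HEK293 cells (2,000 per well) after a minimum 5 h settling at 37 C, incubated 18 h at 37 C, and intracellular ATP measured by luciferase luminescence.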

[20] = target: Nuclear receptor subfamily 1 group I member 2 (Rattus norvegicus) (UniProt Q9R1A7); experiment: qHTS assay for small molecule activators of the rat pregnane X receptor (rPXR) signaling pathway (AID 651751; call rule not given here; also: 0% is about no effect); settings: rPXR reporter cells, luciferase (One-Glo), 24 h
Nuclear receptor subfamily 1 group I member 2 (Rattus norvegicus), sequence (Q9R1A7 whole entry, looked up): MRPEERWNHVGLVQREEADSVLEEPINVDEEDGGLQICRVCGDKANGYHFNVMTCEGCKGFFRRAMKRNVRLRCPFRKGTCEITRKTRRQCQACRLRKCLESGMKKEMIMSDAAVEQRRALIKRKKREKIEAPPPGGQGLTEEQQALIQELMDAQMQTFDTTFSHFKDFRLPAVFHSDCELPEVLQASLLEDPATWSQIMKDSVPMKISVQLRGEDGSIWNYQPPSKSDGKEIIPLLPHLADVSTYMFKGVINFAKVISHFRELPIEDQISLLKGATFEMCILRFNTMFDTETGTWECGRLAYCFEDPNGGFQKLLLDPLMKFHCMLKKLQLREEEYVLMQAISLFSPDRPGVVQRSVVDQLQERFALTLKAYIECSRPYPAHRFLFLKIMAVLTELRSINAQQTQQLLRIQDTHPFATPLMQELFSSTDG

CNC(=O)Oc1cc(C)c(SC)c(C)c1
12.6%: max response [4]
inactive: activation [1] 13.5% | Potency [2] | outcome [3] | Potency [5] | outcome [6] | Potency [7] | activity change % (negative = inhibition) [8] -16.8% | activation [9] -3.45% | activation [10] -0.568% | activation [11] 0.0661% | max response [12] 0.9% | Potency [13] | max response [14] -13.2% | Potency [15]

Cc1cccc2sc3nncn3c12
inactive: outcome [3] | Potency [16] | Potency [7] | max response [18] 2.1% | activity change % (negative = inhibition) [8] 6.25% | activation [9] 2.35% | activation [10] 0.0956% | activation [11] -0.0294% | max response [12] -0.811% | max response [14] 0.787% | max response [19] -3.66% | Potency [15]
-10.6%: max response [17]
26.1%: max response [4]

O=C(O)C(F)(F)C(F)(F)C(F)(F)C(F)(F)C(F)(F)C(F)(F)C(F)(F)C(F)(F)F
inactive: activation [1] -0.386% and 5.13% | Potency [2] | outcome [3] | Potency [5] | outcome [6] | Potency [16] | Potency [7] | max response [18] 2.77% and -39.3% | activity change % (negative = inhibition) [8] 1.6% and 0.325% | activation [9] 1.7% | activation [11] 2.07% and 1.12% | max response [12] -1.46% and 5.33% | Potency [13] | max response [14] 4.68% and -1.78% | max response [19] -7.25% and -13% | Potency [15] | max response [20] 1.17% and 2.66%
-12.8% and -2.74%: max response [17]
-4.97% and -33.9%: max response [4]

CNC(=O)Oc1cccc(N=CN(C)C)c1
16.5%: max response [4]
inactive: outcome [3] | Potency [5] | Potency [16] | Potency [7] | max response [18] 10.6% | activity change % (negative = inhibition) [8] 4.27% | activation [9] -4.39% | max response [12] 2.04% | Potency [13] | max response [14] -21.4% | max response [19] -9.91% | max response [20] -4.82%
-11.7%: max response [17]

[Ga]#[As]
-11%: max response [17]
inactive: Potency [2] | outcome [3] | Potency [5] | Potency [16] | Potency [7] | max response [18] 6.85% | activation [9] -1.62% | activation [10] -0.5% | activation [11] 0.963% | max response [12] -1.03% | Potency [13] | max response [14] -2.5% | max response [19] -2.89% | Potency [15] | max response [20] -5.29%
33%: max response [4]

CC(C)N(C(=O)COc1nnc(C(F)(F)F)s1)c1ccc(F)cc1
-37.1%: max response [4]
inactive: activation [1] 1.07% | Potency [2] | outcome [3] | Potency [7] | activity change % (negative = inhibition) [8] -0.765% | activation [9] 0.0644% | activation [10] -1.4% | activation [11] -0.614% | max response [12] -0.147% | max response [14] -9% | max response [19] -8% | Potency [15] | max response [20] -3.84%

CCCCOCCOC(C)=O
-10.5%: max response [4]
-13.5%: max response [17]
inactive: activation [1] -12.9% | Potency [2] | outcome [3] | Potency [5] | outcome [6] | Potency [16] | Potency [7] | activity change % (negative = inhibition) [8] -3.6% | activation [9] 0.23% | activation [11] 0.977% | max response [12] 0.401% | Potency [13] | max response [14] -5.86% | max response [19] -2.95% | max response [20] 2.29%

Nc1cccc(Cl)c1Cl
inactive: activation [1] 0.21% | Potency [2] | outcome [3] | Potency [5] | outcome [6] | Potency [16] | Potency [7] | max response [18] -4.45% | activation [9] -4.27% | activation [10] -2.53% | activation [11] -0.499% | max response [12] -3.86% | Potency [13] | max response [14] -14.4% | max response [19] -1.9% | Potency [15] | max response [20] 0.634%
-14.5%: max response [17]
30.5%: max response [4]

CCC[CH2][Sn]([Cl])([CH2]CCC)[CH2]CCC
inactive: activation [1] -5.41% | activation [11] 8.68% | max response [12] 2.3%
active: Potency [16] 0.398 µM | Potency [19] 50.1 µM

CC(C)(C)[C@@H](O)/C(=C\c1ccc(Cl)cc1Cl)n1cncn1
active: Potency [18] 44.7 µM
18.6%: max response [17]
inactive: activation [1] -11.9% | Potency [2] | outcome [3] | outcome [6] | Potency [7] | activity change % (negative = inhibition) [8] -11.6% | activation [9] -3.2% | Potency [13] | Potency [15]

O=C1c2ccccc2C(=O)C1C(=O)C(c1ccccc1)c1ccc(Cl)cc1 (stereo not drawn)
-2.15%: max response [17]
65.6%: max response [4]
inactive: outcome [3] | Potency [5] | outcome [6] | Potency [16] | Potency [7] | max response [18] 36.5% | activity change % (negative = inhibition) [8] 15% | activation [10] -3.47% | activation [11] 3.58% | max response [12] -1.87% | Potency [13] | max response [14] -33.5% | max response [19] -28.8% | max response [20] 10.4%

CCc1cc(C)cc(CC)c1-c1c(OC(=O)C(C)(C)C)n2n(c1=O)CCOCC2
34.5%: max response [4]
0.581%: max response [17]
inactive: activation [1] -0.342% | Potency [2] | outcome [3] | Potency [5] | Potency [16] | Potency [7] | max response [18] 4.99% | activity change % (negative = inhibition) [8] -5.07% | activation [9] -4.38% | max response [12] -1.33% | Potency [13] | max response [14] 0.802% | max response [19] -3.66% | Potency [15] | max response [20] 1.04%

Source: PubChem BioAssay (NCATS)
